According to PubChem BioAssay (NCI):
Compounds without any hit were thinned out: in the full panel of roughly 83,000, 20% have a hit.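 Negative percent growth values reflect cell death: -40 means 40% of the cells present at the start died, and -100 means all died.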 Calls of active or inactive are those of the source.

Each molecule was assayed on HL-60(TB) leukemia (assay: NCI-60 one-dose screen, 48 h (100 = growth as untreated, 0 = no growth, -100 = all killed)). Conditions: 10 µM unless noted.
Description: Growth inhibition of the HL-60(TB) human tumor cell line is measured as a screen for anti-cancer activity. Cells are grown in 96 well plates and exposed to the test compound for 48 hours. Compounds are tested at a single concentration, which is 10^-5 M for most compounds. The reported endpoint is percent growth (GI% or GIPRCNT), where numbers from 0 - 100% represent growth inhibition, and numbers from -100% - 0 represent cell death. For example, a value of 40 represents 60% growth inhibition. A value of 0 means no net growth occurred over the course of the experiment. A value of -40 indicates 40% of cells at the beginning of the experiment died by the end of the experiment. A value of -100 means all cells are dead at the end of the experiment.
NCI-60 Human Tumor Cell Lines Screen was performed using the standard one-dose NCI protocol, which is described in more detail at https://dtp.cancer.gov/discovery_development/nci-60/default.htm.
Compounds with GIPRCNT values below 10 were considered active. Activity score was based on GIPRCNT using the following formula: […]
Score is 0 for GIPRCNT values of 100 or above, 50 for GIPRCNT values of 0, and 100 for GIPRCNT values of -100.
With C[C@@]12CC=C3c4nc(Nc5cccc(O)c5)sc4CC[C@]3(C)[C@H]1CC[C@]1(C)C(=O)CC[C@@H]21 the growth was 46% (inactive). In the case of O=[N+]([O-])c1cc([N+](=O)[O-])c(Cl)cc1Cl, the growth is reported as -40.4% (active). For C/C1=C/C(=O)O[C@@H]2C[C@@H](CC[C@H](C)/C=C\C=C\CC1)O[C@@](O)([C@@H]1CSC(=O)N1CO)C2, the growth was 28.2% (inactive). In the case of O=[N+]([O-])/C=C\c1ccc(Cl)c(Cl)c1, the growth is reported as 34.6% (inactive). With CC[C@@H]1[C@@H](C)O[C@@](O)([C@@H](C)[C@H](O)[C@H](C)[C@H]2OC(=O)/C=C/C=C/[C@H](C)[C@@H]([C@@H](C)[C@@H](O)[C@H](C)[C@@]3(O)C[C@@H](O[C@H]4C[C@@H](O)[C@H](O)C(C)O4)[C@H](CC)[C@@H](C)O3)OC(=O)/C=C/C=C/[C@@H]2C)C[C@H]1O[C@@H]1C[C@@H](O)[C@H](O)C(C)O1 (stereo not given in full) the growth was -73.3% (active). With COc1cc(/C=C\c2cc(OC)c(OC)c(OC)c2)cc(NS(=O)(=O)c2cccc(Cl)c2)c1OC the growth was 4.54% (active). With COC(=O)[C@@H](C)C[C@H](Cc1ccccc1)NC(=O)c1csc([C@@H](C[C@H](C(C)C)N(C)C(=O)[C@H](C)NC(=O)[C@H]2CCCN2C)OC(C)=O)n1 the growth was -21.2% (active). In the case of CCN(CC)c1ccc2c(c1)OC(N)=C(C#N)C2c1cc(OC)c2c(c1)OCO2 (stereo not given), the growth is reported as 13% (inactive). In the case of ClCCN(CCCl)Cc1ccc(Nc2ccnc3cc(Cl)ccc23)cc1, the growth is reported as -38.6% (active). C[C@@H]1CCC2[C@@H](C)[C@H](OC(=O)CCC(=O)NCCNC(=O)Cc3cc(=O)oc4cc(N(C)C)ccc34)O[C@@H]3O[C@]4(C)CC[C@@H]1C23OO4 (stereo not given in full) was tested, and the growth was -38.8% (active). NC1CC2CCCCC2CC1(O)c1ccccc1 (stereo not given) was tested, and the growth was 91.1% (inactive). In the case of O=C(O)c1c(Cl)n(Cc2ccc(O)cc2)c2ccc(O)cc12, the growth is reported as 101% (inactive). With C#Cc1ccc2c(c1)C(c1ccccc1F)=NCC(=O)N2C the growth was 10.2% (inactive). For C=CC[PH+](c1ccccc1)c1ccccc1.C=CC[PH+](c1ccccc1)c1ccccc1.[Cl][Pt][Cl], the growth was -19.4% (active). For O=[N+]([O-])c1cc([N+](=O)[O-])c(Nn2c3ccccc3c3ccccc32)c([N+](=O)[O-])c1, the growth was -30.3% (active). For Cc1ccc(S(=O)(=O)C(Cl)(Cl)Cl)cc1, the growth was 91.1% (inactive). With O=C(N/N=C\c1ccc(N(CCCl)CCCl)cc1Cl)c1cccnc1 the growth was 91.8% (inactive). With COC(=O)CC[C@H](Cc1ccccc1)NC(=O)c1csc([C@@H](C[C@H](C(C)C)N(C)C(=O)[C@@H](NC(=O)[C@H]2CCCCN2C)C(C)C)OC(C)=O)n1 the growth was 4.63% (active). With c1ccc(Nc2nc(-c3ccccc3)c[se]2)cc1 the growth was 102% (inactive). For CNC(=O)Oc1ccc(C(C)(C)C)cc1OC(=O)NC, the growth was 85.8% (inactive). O=C1C=C(N2C3C4CCC(C4)C32)C(=O)C=C1c1ccccc1 (stereo not given) was tested, and the growth was 44.8% (inactive). With CC(=O)[C@H]1CC[C@H]2[C@@H]3CC[C@H]4C[C@H](N)CC[C@]4(C)[C@H]3CC[C@]12C the growth was 63.4% (inactive). With COC(=O)[C@@H](C)C[C@H](Cc1ccccc1)NC(=O)c1cccc([C@@H](C[C@H](C(C)C)N(C)C(=O)[C@@H](NC(=O)[C@H]2CCCCN2C)C(C)C)OC(C)=O)n1 the growth was -28.6% (active). COc1ccc2c(c1)c(-c1nc(-c3c[nH]c4ncccc34)cs1)cn2CCCCN1CCCCC1 was tested, and the growth was -69.8% (active). For CC12CCC3C(CCC4=CC(=O)CCC43CF)C1CCC2=O (stereo not given), the growth was 113% (inactive). CN(C)C(=O)Oc1ccc(Br)cc1 was tested, and the growth was 102% (inactive). For CNC(=O)Oc1ccc(N(C)C)cc1C(C)C, the growth was 130% (inactive). In the case of CC(C)[C@]12O[C@H]1[C@@H]1O[C@]13[C@]1(O[C@H]1C[C@H]1c4c(C(=O)c5ccccc5)oc(OC(=O)c5ccccc5)c4CC[C@@]13C)[C@@H]2O, the growth is reported as -46% (active). With CCC(C)(C)[C@H](NC(=O)[C@H]1CCCCN1C)C(=O)N(C)[C@H](C[C@@H](OC(C)=O)c1nc(C(=O)N[C@@H](Cc2ccccc2)C[C@H](C)C(=O)O)cs1)C(C)C the growth was -8.72% (active). With C[C@]12CCc3sc(-c4ccccc4O)nc3C1=CC[C@@H]1[C@@H]2CC[C@]2(C)C(=O)CC[C@@H]12 the growth was 103% (inactive). With CC[S][Hg][Cl] the growth was 113% (inactive). With COc1cc2c(cc1OCCCCn1c(-c3cccs3)nc3ccccc31)N=C[C@@H]1CCCN1C2=O the growth was -18.7% (active). In the case of CC(=O)O[C@H](C[C@H](C(C)C)N(C)C(=O)[C@@H](NC(=O)[C@H]1CCCN1C)C(C)C)c1nc(C(=O)N[C@@H](Cc2ccccc2)C[C@H](C)C(=O)O)c(C)s1, the growth is reported as -19.2% (active). With COc1cc(C=C2c3ccccc3C(=O)c3ccccc32)ccc1OCCCCOc1cc2c(cc1OC)C(=O)N1CCCC1C=N2 (stereo not given) the growth was -21.3% (active). With CCn1nccc1NC(=O)C(=O)c1cn(Cc2ccc(F)cc2)c2cccc(OC)c12 the growth was 56.8% (inactive). For CC(C)OC(=O)[C@H](C)NP(=O)(Oc1ccccc1)C1CCCN(O)C1=O (stereo not given in full), the growth was 94.1% (inactive). With CC[C@H](C)[C@H](NC(=O)C12C3C4C1C1C2C3C41NC)C(=O)N(C)[C@H](C[C@@H](OC(C)=O)c1nc(C(=O)N[C@@H](Cc2ccccc2)C[C@H](C)C(=O)OC)cs1)C(C)C (stereo not given in full) the growth was -14.6% (active). CCOC(=O)CCC(NC(=O)C(Cc1ccc(N(CCCl)CCCl)cc1)NC=O)C(=O)OCC (stereo not given) was tested, and the growth was 9.37% (active). For Clc1cccc(NCOOC2(OOCNc3cccc(Cl)c3)CCCCCC2)c1, the growth was 78.8% (inactive). With CN(C)CCCOc1ccc2c(c1)c(C(=O)C(=O)NCCO)cn2Cc1ccccc1 the growth was 106% (inactive).
